Experimental data taken from PubChem BioAssay (Tox21).
Results filed as inconclusive are left out. Calls of active or inactive are those of the source. Unless noted, the call rests on the fitted dose curve; in most records, active means well fitted curve in the direction sought with a large enough effect in the repeat runs; inconclusive means weak or mixed curves; inactive means no such curve, though single readings can be large; an effect the other way counts as inactive or inconclusive. Non-standard residues stand in square brackets, D forms with d. Residues, ends and D or L forms follow the SMILES beside them. pGlu = O=C1CC[C@@H](C(=O)O)N1; Thz = O=C(O)[C@@H]1CSCN1

Assays:
[1] = qHTS assay for small molecule agonists of the p53 signaling pathway (AID 651631; calls by dose curve; further: nearly all actives have a fitted effect of over 15% in size)
Procedure, shortened: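 HCT-116 cells carrying a stable p53 response element–beta-lactamase reporter were plated, rested 5 h at 37 °C, then exposed to compound in DMSO for 16 h at 37 °C; reporter activity was read as FRET substrate fluorescence after 2 h at room temperature.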

[2] = qHTS assay for small molecules that induce genotoxicity in human embryonic kidney cells expressing luciferase-tagged ATAD5 (AID 651632); further: nearly all actives have a fitted effect of over 15% in size
Procedure, shortened: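 Test compounds were delivered by pin tool onto HEK293T reporter cells (2,000/well) expressing ATAD5 fused to luciferase. After 16 hr at 37C, 5% CO2, Amplite was added for 30 min at room temperature and luminescence was measured.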

[3] = qHTS assay for small molecule agonists of the p53 signaling pathway - cell viability (AID 651633; calls by dose curve; further: series mostly up to about 83 µM; nearly all actives have a fitted effect of over 30% in size)
Procedure, shortened: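 p53RE-bla cells, seeded at 4,000 per well and rested 5 h at 37 C/5% CO2, received compounds in DMSO for 16 h at 37 C. CellTiter-Glo was then added, and luminescence was read after 30 min at room temperature to gauge cytotoxicity.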

[4] = qHTS assay for small molecules that induce genotoxicity in human embryonic kidney cells expressing luciferase-tagged ATAD5 - cell viability (AID 651634; calls by dose curve; further: nearly all actives have a fitted effect of over 25% in size)
Procedure, shortened: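 Quantitative high-throughput format. HEK293T cells expressing ATAD5 fused to luciferase were plated at 2,000 cells/well and treated 15.5 hr with compound versus DMSO. Viability was determined by fluorescent live-cell protease substrate, 30 min at 37C.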

[5] = qHTS assay for small molecule disruptors of the mitochondrial membrane potential - cell viability (AID 720634; calls by dose curve;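 further: human HepG2 liver cancer cells; series mostly up to about 83 µM; nearly all actives have a fitted effect of over 20% in size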)
Procedure, shortened: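 Same-well counter-screen: following the MMP dye addition, CellTiter-Glo was added to 1 hr compound-treated HepG2 cells and luminescence read after 30 min at room temperature.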

[6] = qHTS assay to test for compound auto fluorescence at 590 nm (red) in HepG2 cells (AID 720674)
Procedure, shortened: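 Intrinsic compound fluorescence in the red window (Ex/Em 540/590 nm) is measured in attached HepG2 cells exposed for 1 hr, DMSO vehicle as baseline, benchmarked to Rose Bengal sodium.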

[7] = qHTS assay to test for compound auto fluorescence at 535 nm (green) in HepG2 cells (AID 720675)
[8] = qHTS assay to test for compound auto fluorescence at 460 nm (blue) in HEK293 cells (AID 720678)
Procedure, shortened: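 After cell attachment (4-5 hr, 37C), compounds were pinned onto HEK293 monolayers in 10% dialyzed FBS medium. The blue channel (405/460 nm) was read following overnight culture. Equivalency was calculated against triamterene.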

[9] = qHTS assay to test for compound auto fluorescence at 590 nm (red) in HEK293 cells (AID 720679)
Procedure, shortened: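 Plates of HEK293 cells (10% dialyzed FBS) are treated with 23 nL compound or DMSO vehicle after a 4-5 hr attachment period, incubated overnight at 37C, and read for red fluorescence at 540/590nm.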

[10] = qHTS assay for small molecule disruptors of the mitochondrial membrane potential (AID 720635)
Procedure, shortened: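 HepG2 cells (2,000/well) attached overnight at 37C, then took compound for 1 hr at 37C, 5% CO2. Mito-MPS dye was added for 30 min; fluorescence was read at 490/535 nm (monomers) and 540/590 nm (aggregates).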

Measured: Potency

COc1cc2c(cc1OC)CC(=O)N(CCCN(C)C[C@H]1Cc3cc(OC)c(OC)cc31)CC2
inactive: [1] | [2] | [3] | [4] | [5] | [6] | [7] | [8] | [9]

O=C1CC[C@@H](C(=O)N2CSC[C@H]2C(=O)O)N1 ([pGlu]-[Thz]-OH)
inactive: [1] | [2] | [3] | [4] | [5] | [6] | [7] | [8] | [9]

CO[C@@H]1[C@@H](O[C@@H]2O[C@H](C)[C@@H](O[C@H]3C[C@@](C)(O)[C@@H](O)[C@H](C)O3)[C@H](N(C)C)[C@H]2O)[C@@H](CC=O)C[C@@H](C)[C@@H](O[C@@H]2CC[C@H](N(C)C)[C@@H](C)O2)/C=C/C=C/C[C@@H](C)OC(=O)C[C@H]1O
inactive: [1] | [2] | [3] | [4] | [5] | [6] | [7] | [8] | [9]

CC1(O)CCC(C(C)(C)O)CC1 (stereo not drawn)
inactive: [1] | [2] | [3] | [4] | [5] | [6] | [7] | [8] | [9]

CC(=O)[C@@]1(O)CC[C@H]2[C@@H]3C=C(Cl)C4=CC(=O)[C@@H]5C[C@@H]5[C@]4(C)[C@H]3CC[C@@]21C
inactive: [1] | [2] | [3] | [4] | [5] | [6] | [8] | [9]

CC(C)(C)CC(C)(C)c1cc(Cc2cc(C(C)(C)CC(C)(C)C)cc(-n3nc4ccccc4n3)c2O)c(O)c(-n2nc3ccccc3n2)c1
inactive: [1] | [2] | [3] | [4] | [5] | [6] | [7] | [8] | [9]

CCC(=O)OCC(=O)[C@@]1(OC(=O)CC)[C@H](C)C[C@H]2[C@H]3[C@H]([C@@H](O)C[C@@]21C)[C@@]1(C)C=CC(=O)C=C1C[C@H]3Cl
inactive: [1] | [2] | [3] | [4] | [6] | [7] | [8] | [9]

Cc1ncc(COP(=O)(O)O)c(CN)c1O
inactive: [1] | [2] | [3] | [4] | [6] | [7] | [8] | [9]

CCN(CC)c1ccc(N=Nc2ccc(S(=O)(=O)N(C)C)cc2)c(S(=O)(=O)NCC[n+]2ccccc2)c1
inactive: [1] | [2] | [3] | [5] | [10] | [6] | [7] | [8] | [9]
